In PubChem BioAssay (Tox21):
Unmarked numbers belong to inactive results. Inconclusive results are not listed. A call without a number means that no potency is given here. Activity calls are given as the source filed them. Unless noted, the call rests on the fitted dose curve; in most records, active means well fitted curve in the direction sought with a large enough effect in the repeat runs; inconclusive means weak or mixed curves; inactive means no such curve, though single readings can be large; an effect the other way counts as inactive or inconclusive.

Tests used:
[1] = biological target: Progesterone receptor (Homo sapiens) (UniProt P06401); test: qHTS assay to identify small molecule agonists of the progesterone receptor (PR) signaling pathway (AID 1346784; calls by dose curve; further: nearly all actives have a fitted effect of over 30% in size)
Sequence of Progesterone receptor (Homo sapiens) (P06401 whole entry, looked up): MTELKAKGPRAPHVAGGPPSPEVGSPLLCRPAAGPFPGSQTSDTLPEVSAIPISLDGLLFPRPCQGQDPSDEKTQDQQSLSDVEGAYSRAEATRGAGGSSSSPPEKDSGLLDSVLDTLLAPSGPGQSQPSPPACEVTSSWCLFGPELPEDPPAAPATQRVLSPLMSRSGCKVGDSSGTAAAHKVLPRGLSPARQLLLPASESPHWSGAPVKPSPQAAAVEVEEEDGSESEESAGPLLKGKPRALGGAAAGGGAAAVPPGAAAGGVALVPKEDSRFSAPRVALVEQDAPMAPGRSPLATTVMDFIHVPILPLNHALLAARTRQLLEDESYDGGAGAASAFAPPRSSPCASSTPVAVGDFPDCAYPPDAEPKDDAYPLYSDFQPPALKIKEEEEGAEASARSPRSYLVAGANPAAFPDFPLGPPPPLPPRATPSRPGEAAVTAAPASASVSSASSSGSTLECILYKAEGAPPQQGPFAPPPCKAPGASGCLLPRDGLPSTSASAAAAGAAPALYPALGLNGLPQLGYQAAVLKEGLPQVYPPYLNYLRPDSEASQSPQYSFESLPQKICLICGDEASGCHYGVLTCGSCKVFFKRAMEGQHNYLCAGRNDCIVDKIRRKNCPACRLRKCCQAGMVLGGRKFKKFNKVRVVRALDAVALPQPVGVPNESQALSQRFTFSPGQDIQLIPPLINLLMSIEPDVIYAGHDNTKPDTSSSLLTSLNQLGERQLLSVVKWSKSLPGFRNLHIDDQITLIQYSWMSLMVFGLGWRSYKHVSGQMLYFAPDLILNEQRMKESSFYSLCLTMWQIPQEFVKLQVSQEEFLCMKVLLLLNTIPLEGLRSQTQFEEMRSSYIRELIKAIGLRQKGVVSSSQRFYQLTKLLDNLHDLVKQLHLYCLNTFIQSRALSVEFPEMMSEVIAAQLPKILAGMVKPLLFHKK
In short: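 Agonist qHTS: compounds pinned onto 3,000 PR-UAS-bla HEK 293T cells per well in charcoal-stripped serum medium, 16hr at 37C, then beta-lactamase activity measured by LiveBLAzer FRET fluorescence after 2 hours at room temperature.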

[2] = biological target: Progesterone receptor (Homo sapiens) (UniProt P06401); test: qHTS assay to identify small molecule antagonists of the progesterone receptor (PR) signaling pathway (AID 1346795; active means well fitted inhibition curve with a large enough effect in the signal ratio in the repeat runs, not every such curve was filed as active; the % refers to the signal ratio; further: potency means the concentration at half of the fitted maximal effect)
In short: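 Antagonist mode with agonist R5020 at 1 nM final and 16 hr incubation at 37C. Reporter was beta-lactamase driven by UAS in HEK293T (PR-UAS-bla), 2% charcoal-stripped serum; signal from LiveBLAzer FRET substrate, 2 hr at room temperature.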

[3] = qHTS assay to identify small molecule antagonists of the progesterone receptor (PR) signaling pathway - cell viability counter screen (AID 1346798); further: nearly all actives have a fitted effect of over 50% in size; further: potency means the concentration at half of the fitted maximal effect
In short: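 Cytotoxicity read as CellTiter-Glo luminescence (30 min, room temperature) in the same wells as the beta-lactamase readout. HEK293T PR-UAS-bla cells in charcoal-stripped 2% FBS received compound and R5020, then 16 h at 37C, 5% CO2.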

[4] = qHTS assay to identify small molecule agonists of the progesterone receptor (PR) signaling pathway - cell viability counter screen (AID 1346799; calls by dose curve; further: nearly all actives have a fitted effect of over 45% in size; further: potency means the concentration at half of the fitted maximal effect)
In short: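 Cytotoxicity measured by CellTiter-Glo luminescence (30 min, RT) in the same wells as the PR beta-lactamase agonist read. Those HEK293T cells had 16 h compound treatment at 37 C in 2% charcoal-stripped FBS medium.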

[5] = qHTS assay to identify small molecule antagonists of the TGF-beta/Smad signaling pathway - cell viability counter screen (AID 1346824); further: nearly all actives have a fitted effect of over 50% in size
In short: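 Cytotoxicity counter-screen run in the same wells as the beta-lactamase Smad reporter read: CellTiter-Glo luminescence after 30 min at room temperature. HEK 293T SBE-bla cells had 5 hr compound exposure at 37 C with TGF-beta1 (0.25 ng/mL stock).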

[6] = qHTS assay to identify small molecule agonists of the TGF-beta/Smad signaling pathway - cell viability counter screen (AID 1346829); further: top concentration of the series differs between compounds; nearly all actives have a fitted effect of over 45% in size
In short: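 Cytotoxicity counter screen: CellTiter-Glo luminescence (30 min, room temperature) measured in the SBE-bla HEK 293T reporter wells after 5 hr compound treatment at 37 C and the 2 hr substrate step.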

[7] = qHTS assay to identify small molecule agonists of the TGF-beta/Smad signaling pathway (AID 1346859; active means well fitted activation curve with a large enough effect in the signal ratio in the repeat runs, not every such curve was filed as active; the % refers to the signal ratio; further: series mostly up to about 77 µM)
In short: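 Fluorescence (ex 405 nm; em 460 and 530 nm) was read 2 h after LiveBLAzer FRET substrate at RT. The preceding compound treatment of overnight-plated SBE-bla HEK293T cells lasted 5 h at 37 C.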

[8] = Human pregnane X receptor (PXR) small molecule agonists, qHTS cell viability counter screen (AID 1346977); further: nearly all actives have a fitted effect of over 50% in size
In short: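 Same-well viability read: CellTiter-Fluor added after 23 hr compound exposure, fluorescence measured 1 hr later. Cells were PXR-Luc HepG2 seeded at 2,000/well in 5% charcoal-stripped FBS medium, rested 5 hr before dosing at 37 C.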

[9] = Caspase-3/7 induction in HepG2 cells by small molecules, qHTS assay (AID 1346978); further: nearly all actives have a fitted effect of over 15% in size
In short: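 Caspase-3/7 induction was measured by Caspase-Glo 3/7 luminescence (30 min, room temperature) after a 17 hr compound exposure of wild-type HepG2 cells seeded at 2,000 per well and pre-incubated 5 hr.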

[10] = Caspase-3/7 induction in CHO-K1 cells by small molecules, qHTS cell viability counter screen (AID 1346979); further: nearly all actives have a fitted effect of over 35% in size; further: potency means the concentration at half of the fitted maximal effect
In short: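 Cytotoxicity counter screen: CellTiter-Fluor added to compound-treated wild-type CHO-K1 cells at 16 h (37C, 5% CO2), fluorescence measured 1 h later; same wells as caspase-3/7 measurement.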

[11] = Caspase-3/7 induction in CHO-K1 cells by small molecules, qHTS assay (AID 1346980); further: nearly all actives have a fitted effect of over 15% in size
In short: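 Luminescent Caspase-Glo 3/7 read (30min, room temperature) quantified apoptosis induction. Cells were wild-type CHO-K1, treated with compound for 17hr at 37 C and 5% CO2.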

[12] = biological target: Nuclear receptor subfamily 1 group I member 2 (Rattus norvegicus) (UniProt Q9R1A7); test: Rat pregnane X receptor (rPXR) activation by small molecules, qHTS assay (AID 1346983); settings: rPXR luciferase reporter cells, One-Glo luminescence, 24 h; max activation: stronger effect = higher value; further: nearly all actives have a fitted effect of over 20% in size
Sequence of Nuclear receptor subfamily 1 group I member 2 (Rattus norvegicus) (Q9R1A7 whole entry, looked up): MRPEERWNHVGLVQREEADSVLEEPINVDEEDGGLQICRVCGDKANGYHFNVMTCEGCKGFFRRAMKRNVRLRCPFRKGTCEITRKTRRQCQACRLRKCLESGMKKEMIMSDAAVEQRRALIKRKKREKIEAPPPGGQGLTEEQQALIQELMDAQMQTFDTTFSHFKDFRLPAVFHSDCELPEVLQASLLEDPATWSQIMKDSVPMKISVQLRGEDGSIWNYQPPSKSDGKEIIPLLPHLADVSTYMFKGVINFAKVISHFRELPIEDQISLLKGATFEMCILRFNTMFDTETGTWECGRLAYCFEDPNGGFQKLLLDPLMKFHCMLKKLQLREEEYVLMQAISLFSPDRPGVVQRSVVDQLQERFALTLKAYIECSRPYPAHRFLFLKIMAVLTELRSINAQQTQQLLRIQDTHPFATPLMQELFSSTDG
In short: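 Luminescent readout (One-Glo luciferase, 30 min room temperature) followed 24 hr compound treatment at 37 C of rPXR cells plated 2,000 per well and preincubated 5hr; qHTS format with compounds delivered in DMSO.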

[13] = biological target: Nuclear receptor subfamily 1 group I member 2 (Homo sapiens) (UniProt O75469); test: CYP3A4 induction through human pregnane X receptor (PXR) by small molecules, qHTS assay (AID 1346984); further: nearly all actives have a fitted effect of over 40% in size
Sequence of Nuclear receptor subfamily 1 group I member 2 (Homo sapiens) (O75469 whole entry, looked up): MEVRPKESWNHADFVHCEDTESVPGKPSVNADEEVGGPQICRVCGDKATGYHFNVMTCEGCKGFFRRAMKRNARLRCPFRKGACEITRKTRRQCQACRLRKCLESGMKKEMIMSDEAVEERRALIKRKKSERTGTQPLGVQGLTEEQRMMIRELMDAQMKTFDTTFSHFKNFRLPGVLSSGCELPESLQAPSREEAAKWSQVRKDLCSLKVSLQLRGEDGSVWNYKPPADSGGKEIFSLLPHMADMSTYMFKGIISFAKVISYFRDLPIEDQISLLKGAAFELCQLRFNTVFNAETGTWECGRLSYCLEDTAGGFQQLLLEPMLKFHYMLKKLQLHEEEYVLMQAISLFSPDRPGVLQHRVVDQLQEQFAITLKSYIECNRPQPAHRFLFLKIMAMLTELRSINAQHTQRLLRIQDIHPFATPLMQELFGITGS
In short: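 HepG2-derived DPX-2 line carrying PXR plus a CYP3A4-promoter luciferase reporter; cells plated 5 hr, compound-exposed 24 hr at 37C. CYP3A4 activity probed with 3uM (final) Luciferin-IPA for 3hr, then luciferase read after One-Glo.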

[14] = biological target: Cytochrome P450 2D6 (Homo sapiens) (UniProt P10635); test: Cytochrome P450 Family 2 Subfamily D Member 6 (CYP2D6) small molecule antagonists: luciferase reporter qHTS assay (AID 1671196); further: nearly all actives have a fitted effect of over 50% in size; further: potency means the concentration at half of the fitted maximal effect
Sequence of Cytochrome P450 2D6 (Homo sapiens) (P10635 whole entry, looked up): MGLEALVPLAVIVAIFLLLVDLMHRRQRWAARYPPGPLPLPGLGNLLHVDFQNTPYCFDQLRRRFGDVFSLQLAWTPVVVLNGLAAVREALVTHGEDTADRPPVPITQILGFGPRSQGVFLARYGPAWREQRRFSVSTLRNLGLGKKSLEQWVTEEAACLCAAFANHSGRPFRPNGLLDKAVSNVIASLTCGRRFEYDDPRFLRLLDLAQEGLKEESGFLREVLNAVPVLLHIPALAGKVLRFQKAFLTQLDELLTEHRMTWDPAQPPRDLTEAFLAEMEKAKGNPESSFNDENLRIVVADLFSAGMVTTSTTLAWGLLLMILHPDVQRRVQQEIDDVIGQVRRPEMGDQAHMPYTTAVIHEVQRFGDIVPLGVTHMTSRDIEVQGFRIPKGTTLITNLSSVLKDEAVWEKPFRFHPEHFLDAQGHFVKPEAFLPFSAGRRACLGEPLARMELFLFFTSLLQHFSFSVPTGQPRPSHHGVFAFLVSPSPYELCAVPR
In short: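 Luminogenic proluciferin substrate, CYP2D6 enzyme; 10 min RT preincubation with compound, NADPH regeneration system added, 1 h RT. Stop/detection reagent, 20 min RT, luminescence read (RLU). Signal proportional to CYP activity.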

[15] = biological target: Cytochrome P450 2C9 (Homo sapiens) (UniProt P11712); test: Cytochrome P450 Family 2 Subfamily C Member 9 (CYP2C9) small molecule antagonists: luciferase reporter qHTS assay (AID 1671198); further: nearly all actives have a fitted effect of over 50% in size; further: potency means the concentration at half of the fitted maximal effect
Sequence of Cytochrome P450 2C9 (Homo sapiens) (P11712 whole entry, looked up): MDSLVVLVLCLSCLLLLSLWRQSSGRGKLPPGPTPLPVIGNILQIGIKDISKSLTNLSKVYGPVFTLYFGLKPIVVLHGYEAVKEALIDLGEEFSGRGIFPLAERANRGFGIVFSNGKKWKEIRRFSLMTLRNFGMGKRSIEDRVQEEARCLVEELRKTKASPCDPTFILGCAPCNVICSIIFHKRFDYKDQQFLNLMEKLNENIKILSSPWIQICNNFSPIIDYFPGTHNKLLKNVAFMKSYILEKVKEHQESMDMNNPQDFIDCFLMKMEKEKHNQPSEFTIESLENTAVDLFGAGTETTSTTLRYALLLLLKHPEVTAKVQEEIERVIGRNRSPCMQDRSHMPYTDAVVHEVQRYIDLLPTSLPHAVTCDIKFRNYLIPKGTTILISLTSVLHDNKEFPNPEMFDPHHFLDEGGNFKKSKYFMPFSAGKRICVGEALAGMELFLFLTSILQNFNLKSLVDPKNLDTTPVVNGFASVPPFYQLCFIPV
In short: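 Enzyme-substrate mix preincubated with compound 10 min at room temperature; reaction started with NADPH regeneration solution, 1 h 37C. Luminescent luciferin product read after 20 min detection reagent.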

[16] = biological target: Thyrotropin-releasing hormone receptor (Homo sapiens) (UniProt P34981); test: qHTS assay to identify small molecule antagonists of the thyrotropin-releasing hormone receptor (TRHR) signaling pathway (AID 1346877; active means well fitted inhibition curve with a large enough effect in the repeat runs, not every such curve was filed as active; further: series mostly up to about 51 µM)
Sequence of Thyrotropin-releasing hormone receptor (Homo sapiens) (P34981 whole entry, looked up): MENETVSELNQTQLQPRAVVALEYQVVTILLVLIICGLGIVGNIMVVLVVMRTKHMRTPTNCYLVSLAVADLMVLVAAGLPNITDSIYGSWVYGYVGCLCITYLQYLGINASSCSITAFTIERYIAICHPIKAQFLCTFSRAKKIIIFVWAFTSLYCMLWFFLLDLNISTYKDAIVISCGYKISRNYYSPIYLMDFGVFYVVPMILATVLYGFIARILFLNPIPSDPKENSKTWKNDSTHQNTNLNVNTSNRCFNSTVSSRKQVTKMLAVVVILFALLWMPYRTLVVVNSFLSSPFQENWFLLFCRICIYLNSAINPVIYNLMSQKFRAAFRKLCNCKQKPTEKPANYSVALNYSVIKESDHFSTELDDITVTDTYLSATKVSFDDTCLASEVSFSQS
In short: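 HEK293/TRHR cells, 18 h, 37 °C; Ca2+ dye 2 h; cpd 5 min RT; TRH 1 nM final; fluorescence read 3 min, 1 s intervals; 15 concs, triplicate.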

[17] = biological target: Thyrotropin-releasing hormone receptor (Homo sapiens) (UniProt P34981); test: qHTS assay to identify small molecule agonists of the thyrotropin-releasing hormone receptor (TRHR) signaling pathway (AID 1346891; calls by dose curve; further: series mostly up to about 58 µM)
In short: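 Agonist-mode intracellular calcium readout: kinetic fluorescence over 3 min at 1 s intervals after compound addition to TRHR-HEK293 cells (18 h seeded, 2 h dye-loaded at 37 C). Fifteen concentrations, triplicates.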

[18] = Caspase-3/7 induction in HepG2 cells by small molecules, qHTS cell viability counter screen (AID 1346981); further: series mostly up to about 92 µM; nearly all actives have a fitted effect of over 30% in size
In short: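 Fluorescence read-out of live-cell protease activity (CellTiter-Fluor) after 1 hr with reagent. This was measured in the same wells as the caspase-3/7 luminescence, on HepG2 cells exposed to DMSO-dissolved compounds for 16 hr at 37 C.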

[19] = biological target: Nuclear receptor subfamily 1 group I member 2 (Homo sapiens) (UniProt O75469); test: Human pregnane X receptor (PXR) small molecule agonists, qHTS assay (AID 1346982); further: nearly all actives have a fitted effect of over 35% in size
In short: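 HepG2 PXR-Luc reporter line, 5% charcoal-stripped FBS; 5 hr pre-incubation, compound (DMSO) 24 hr at 37 C/5% CO2; ONE-Glo 30 min RT; luminescence read-out.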

[20] = biological target: Cytochrome P450 2C19 (Homo sapiens) (UniProt P33261); test: Cytochrome P450 Family 2 Subfamily C Member 19 (CYP2C19) small molecule antagonists: luciferase reporter qHTS assay (AID 1671197); further: nearly all actives have a fitted effect of over 65% in size; further: potency means the concentration at half of the fitted maximal effect
Sequence of Cytochrome P450 2C19 (Homo sapiens) (P33261 whole entry, looked up): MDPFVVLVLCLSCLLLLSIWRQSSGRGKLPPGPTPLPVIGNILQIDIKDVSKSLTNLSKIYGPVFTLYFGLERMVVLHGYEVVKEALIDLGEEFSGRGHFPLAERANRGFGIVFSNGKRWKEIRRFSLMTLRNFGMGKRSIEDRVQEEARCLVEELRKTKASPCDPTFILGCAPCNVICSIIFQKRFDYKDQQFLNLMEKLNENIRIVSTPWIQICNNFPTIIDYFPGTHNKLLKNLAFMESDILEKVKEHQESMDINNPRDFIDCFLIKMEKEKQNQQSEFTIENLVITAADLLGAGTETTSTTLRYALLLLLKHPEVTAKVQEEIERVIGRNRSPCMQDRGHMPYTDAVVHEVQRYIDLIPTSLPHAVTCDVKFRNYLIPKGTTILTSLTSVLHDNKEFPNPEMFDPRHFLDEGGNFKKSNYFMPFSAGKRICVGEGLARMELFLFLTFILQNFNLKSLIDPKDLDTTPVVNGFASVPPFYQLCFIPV
In short: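 Luminescent readout of CYP2C19 activity: luciferin product detected 20 min after adding detection reagent. Before that, compound and enzyme-substrate mix preincubated 10 min at room temperature; NADPH-regenerating system started a 1 h, 37C reaction. Ketoconazole as positive control.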

SMILES	outcome [1]	Potency [2]	Potency [3]	Potency [4]	Potency [5]	Potency [6]	Potency [7]	Potency [8]	Potency [9]	Potency [10]	Potency [11]	max activation [12] [%]	Potency [13]	Potency [14]	Potency [15]	Potency [16]	Potency [17]	Potency [18]	Potency [19]	Potency [20]
O=C1OC(OC(=O)c2cccnc2Nc2cccc(C(F)(F)F)c2)c2ccccc21 (configuration not stated)	inactive	inactive	inactive	inactive	inactive	inactive	inactive	inactive	inactive	inactive	inactive	-3.51	inactive	inactive	6.17 µM (active)					
O=C1OC(=O)c2ccc3c4c(ccc1c24)C(=O)OC3=O	inactive	inactive	inactive	inactive	inactive	inactive	inactive	inactive	inactive		inactive			inactive	inactive	inactive	inactive	inactive	inactive	
Cc1cn[nH]c1	inactive	inactive	inactive	inactive	inactive	inactive	inactive	inactive	inactive	inactive								inactive		
CCC(C)C(=O)OC (configuration not stated)	inactive	inactive	inactive		inactive	inactive	inactive	inactive	inactive	inactive	inactive			inactive	inactive	inactive	inactive	inactive	inactive	inactive
Clc1ccc(C(Cn2ccnc2)OCc2ccsc2Cl)c(Cl)c1 (configuration not stated)	inactive	3.35 µM (active)	6.68 µM (active)	8.41 µM (active)	inactive	inactive			inactive	21.1 µM (active)	inactive			3.47 µM (active)	0.309 µM (active)	inactive	inactive			0.347 µM (active)
c1ccc(Sc2ccccc2)cc1	inactive	inactive	inactive	inactive	inactive	inactive	inactive	inactive	inactive	inactive	inactive				inactive			inactive	inactive	
CCOC(=O)CC(C)O (configuration not stated)	inactive	inactive	inactive		inactive	inactive	inactive	inactive	inactive	inactive	inactive			inactive	inactive			inactive	inactive	inactive
